Assay results reported in the supplement of paper PMC6555819.

Assays:
Assay in all cases: PBM binding z-score (relative to random genomic background probes); higher = stronger binding; sequences stand for … in GC…GCGATTGACAGCGTAGAATGAAGG
[1] = tested on: FXR:RXRa (NR concentration 270 nM, RXRa partner concentration 90 nM)
Procedure, shortened: (§1)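 Probes were double-stranded and carried 34-nt variable regions with direct-repeat seeds, single-nucleotide variants, half-site ablations and random human genomic background sequences, printed on custom Agilent 4×180K protein-binding microarrays. Arrays were incubated 1 h with ligand-free nuclear receptor dimers in PBS pH 7.4, 2% milk, 0.02% Triton X-100, 1 mM DTT, 0.2 mg/mL BSA and 0.4 mg/ml salmon testes DNA. Antibodies against each partner (one per run) detected binding, and scanned fluorescence was regression-normalized. Binding z-scores use the random background probes as reference.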

[2] = tested on: LXRa:RXRa (NR concentration 270 nM, RXRa partner concentration 90 nM)
Procedure, shortened: as §1

[3] = tested on: LXRa homodimer (NR concentration 270 nM)
Procedure, shortened: as §1

[4] = tested on: LXRb:RXRa (NR concentration 270 nM, RXRa partner concentration 90 nM)
Procedure, shortened: as §1

[5] = tested on: LXRb homodimer (NR concentration 270 nM)
Procedure, shortened: as §1

[6] = tested on: PPARa:RXRa (NR concentration 270 nM, RXRa partner concentration 90 nM)
Procedure, shortened: as §1

[7] = tested on: PPARg:RXRa (NR concentration 180 nM, RXRa partner concentration 90 nM)
Procedure, shortened: as §1

[8] = tested on: PPARg:RXRa 270nM:90nM, anti-RXR (NR concentration 270 nM, RXRa partner concentration 90 nM)
Procedure, shortened: as §1

[9] = tested on: PPARg:RXRa 30nM:10nM, anti-RXR (NR concentration 30 nM, RXRa partner concentration 10 nM)
Procedure, shortened: as §1

[10] = tested on: PPARg:RXRa 90nM:30nM, anti-RXR (NR concentration 90 nM, RXRa partner concentration 30 nM)
Procedure, shortened: as §1

[11] = tested on: PPARg:RXRa DBDmut IVT, anti-RXR (DBD mutation: RXRa K156A/R161A, NR concentration 270 nM, RXRa partner concentration 90 nM)
Procedure, shortened: as §1

[12] = tested on: PPARg:RXRa IVT, anti-PPARg (NR concentration 270 nM, RXRa partner concentration 90 nM)
Procedure, shortened: as §1

[13] = tested on: PPARg DBDmut:RXRa IVT, anti-PPARg (DBD mutation: PPARg1 K132A/R137A, NR concentration 270 nM, RXRa partner concentration 90 nM)
Procedure, shortened: as §1

[14] = tested on: PPARg DBDmut IVT, anti-PPARg (DBD mutation: PPARg1 K132A/R137A, NR concentration 270 nM)
Procedure, shortened: as §1

[15] = tested on: PPARg homodimer (NR concentration 180 nM)
Procedure, shortened: as §1

[16] = tested on: PXR:RXRa (NR concentration 270 nM, RXRa partner concentration 90 nM)
Procedure, shortened: as §1

[17] = tested on: PXR homodimer (NR concentration 270 nM)
Procedure, shortened: as §1

[18] = tested on: RARa:RXR (NR concentration 270 nM, RXRa partner concentration 90 nM)
Procedure, shortened: as §1

[19] = tested on: RARa homodimer (NR concentration 270 nM)
Procedure, shortened: as §1

[20] = tested on: RARb:RXRa (NR concentration 270 nM, RXRa partner concentration 90 nM)
Procedure, shortened: as §1

Sequence	PBM binding z-score [1]	PBM binding z-score [2]	PBM binding z-score [3]	PBM binding z-score [4]	PBM binding z-score [5]	PBM binding z-score [6]	PBM binding z-score [7]	PBM binding z-score [8]	PBM binding z-score [9]	PBM binding z-score [10]	PBM binding z-score [11]	PBM binding z-score [12]	PBM binding z-score [13]	PBM binding z-score [14]	PBM binding z-score [15]	PBM binding z-score [16]	PBM binding z-score [17]	PBM binding z-score [18]	PBM binding z-score [19]	PBM binding z-score [20]
CTCGAAAGGTCGTGCTCATGTGAGTATACCAAAC	5.17	3.72	0.36	3.54	0.234	5.08	2.86	3.9	0.836	2.6	1.04	1.63	0.526	0.798	1.16	3.17	0.0761	4.03	0.231	4.13
CCTATTAGTTGTCCATAAGGGCAACCGAAGCTCG	0.902	0.553	0.8	0.558	1.17	0.459	0.174	0.706	-0.0798	0.365	0.332	0.804	0.706	1.02	1.69	0.563	0.996	1.1	2.11	1.44
CCGAGTATGTTATGGGGCATTCAGGCAACGGTGA	0.355	-0.00818	-0.0828	0.322	-0.243	0.665	0.711	1.75	0.316	1.35	0.63	0.892	-0.0498	-0.0954	0.937	0.0662	0.093	0.394	0.535	0.242
GCTTGTAGATCAAGGTTAACAAAGACTAAGCTAA	0.151	1.17	-0.222	0.96	-0.488	1.91	2.04	3.12	0.936	2.61	1.56	1.61	-0.0951	0.163	0.0842	0.565	0.265	1.07	-0.205	1.04
TCTGCTAGGTCAGTTGGTCAGCTAACGAGCTGCC	0.844	0.445	-0.44	0.299	0.673	1.29	0.575	1.83	1.27	1.66	2.77	3.08	-0.303	0.752	0.0124	0.0781	-0.754	0.864	-0.941	3.35
CAGCCTAGGTCAGGGCCAGAATAGGAGGAACGTT	1.68	0.905	-0.589	0.734	-1.02	2.04	1.06	0.725	-0.241	0.0702	1.51	1.55	-0.6	-1.51	0.276	0.146	-0.618	0.927	-0.25	3.49
GCGACTGGGGCAAAGAAGGTTACCATAAGGTTGG	1.24	0.788	-0.0747	1.06	-0.824	1.72	1.56	2.22	0.513	1.66	4.68	3.4	-0.0271	-0.382	0.618	1.11	-0.136	1.22	-0.528	1.59
TCGAGTAGGTTAGGGGCATTCATAATGGCGTCGA	0.0373	0.369	0.0659	0.931	-0.211	1.4	1.06	2.19	1.35	1.98	2.14	1.72	-0.476	-0.145	0.584	0.584	0.233	0.705	0.173	1.07
GCTGCTAGGTCAGGTTAGTCAGCTAACGGGTACG	1.16	0.852	-0.246	0.282	-0.367	1.51	0.774	1.17	-0.493	0.602	2.9	2.42	-0.896	-1.02	0.349	0.128	-0.498	0.677	-0.907	3.29
GCGACTGGGGCAAAGCAGGGTACCATAAGGTTGG	-0.153	-0.295	-0.964	-0.249	-1.01	0.981	0.93	0.904	-0.207	0.227	3.87	3.24	-0.359	-0.643	-0.201	-0.102	-0.367	0.315	-0.579	0.894
ACTATTAGTTGACTTAGGGCACCCGATACGACGC	-0.0668	-0.208	0.0685	-0.198	0.757	-0.213	0.894	0.204	0.268	0.525	0.28	0.339	1.12	1.59	0.282	-0.159	0.392	0.226	1.18	0.663
CCAGAGAGGTGAAAGGTAACTCAGTCTGGTACGC	1.97	1.72	-0.386	1.72	-0.316	4.52	6.53	6.32	4.89	6.42	3.73	4.05	0.0614	-0.0478	2.31	2.19	0.131	3.44	0.813	2.39
TCTTGTAGATCAAAGGTTTAGAAAGCCGAAGCCT	0.668	0.408	-0.116	0.454	-0.505	1.63	3.22	5.08	4.18	5.48	1.79	1.19	0.53	0.0845	0.307	0.16	-0.198	0.358	-0.0128	-0.0359
ACAGACAGGTGAGTGAAGGTAACCCAGCTGGACG	0.353	-0.0379	-0.585	-0.271	-0.844	0.275	0.708	0.399	-0.129	0.213	0.473	0.884	0.557	-0.411	0.0822	-0.299	-0.316	0.365	-0.386	0.623
